The test system of the assay is Plasmodium falciparum NF54/iGP1_RE9H ulg8 stage V gametocytes. The assay can be described thus: gametocyte viability (luciferase signal relative to DMSO control) (% of DMSO control); higher = less gametocytocidal activity, active = 50 or less. The conditions noted are these: exposure time: 72 h. The gist of the method:
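Compounds from 10 mM DMSO stocks were spotted at nanolitre scale into 96-well plates, and day-12 stage V NF54/iGP1_RE9Hulg8 gametocytes (~2.5% gametocytemia, 3% hematocrit; medium with 0.5% Albumax II) were added to reach 10 µM or 1 µM, one well per concentration. The plates were kept at 37 °C for 72 h. Luminescence was then read on an IVIS Lumina II after mixing 90 µl of culture with 10 µl D-luciferin (30 mg/ml). Viability values are relative to the plate's mean DMSO vehicle signal.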

Where “and” joins values, the source holds several entries; their conditions need not be identical. Equal values may be shown once. Where a name gives a salt, the structure may show the parent alone. A number with no mark means an inactive call.

Consider `O=P(O)(O)C(O)c1ccc2ccccc2c1` (stereo not drawn) [Hydroxy-2-naphthalenylmethylphosphonic acid], for which the gametocyte viability was 95.7 (concentration: 1 µM) and 90.5 (concentration: 10 µM).

As to `CCOc1cc2ncc(C#N)c(Nc3ccc(OCc4ccccn4)c(Cl)c3)c2cc1NC(=O)/C=C/CN(C)C` [Neratinib (HKI-272)], the gametocyte viability runs as follows: (concentration: 1 µM) 103; (concentration: 10 µM) 104.

In the case of `CC(C)(C)Cn1c(N)nc2ccc(-c3[nH]c(C(C)(C)C)nc3-c3ccc(F)cc3)nc21`, the gametocyte viability reads like this: (concentration: 1 µM) 97.8; (concentration: 10 µM) 105.

For the compound `Clc1ccc(Nc2nnc(Cc3ccncc3)c3ccccc23)cc1` [Vatalanib dihydrochloride (PTK787)], the gametocyte viability is, setting by setting: (concentration: 1 µM) 111; (concentration: 10 µM) 115.

In the case of `C[S+]([O-])c1ccc(-c2nc(-c3ccc(F)cc3)c(-c3ccncc3)[nH]2)cc1` (stereo not drawn), the gametocyte viability is, setting by setting: (concentration: 1 µM) 97.2 and 103; (concentration: 10 µM) 109 and 105.

Turning to `O=S(=O)(c1cccc2cnccc12)N1CCCNCC1`, the gametocyte viability (concentration: 1 µM) was 101 and the gametocyte viability (concentration: 10 µM) is 110.

Consider `COc1cc(Nc2ncc(F)c(Nc3ccc4c(n3)NC(=O)C(C)(C)O4)n2)cc(OC)c1OC` [R406(free base)], for which the gametocyte viability is, setting by setting: (concentration: 1 µM) 96.3; (concentration: 10 µM) 103.

`Cc1ccc(-n2nc(C(C)(C)C)cc2NC(=O)Nc2ccc(OCCN3CCOCC3)c3ccccc23)cc1` [BIRB 796 (Doramapimod)]: the gametocyte viability is 96 (concentration: 1 µM) and 98.8 (concentration: 10 µM).

Take `Cn1cnc(-c2cc3nccc(Oc4ccc(NC(=S)NC(=O)Cc5ccccc5)cc4F)c3s2)c1`: the gametocyte viability (concentration: 1 µM) is 90.2 and the gametocyte viability (concentration: 10 µM) is 93.5.

The values above are taken from the supplement of paper PMC12297408.
